# Assay results reported in PMC5540273 (PLoS ONE, 2017).
# System: GAK
# Conditions: concentration: 1 μM, replicates: in singlicate; n = 1
# 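Note: KINOMEscan kinase panel screen.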
row,Structure (SMILES),%Inh
1,COc1cccc(-c2cc(-c3c[nH]nc3-c3ccccn3)ccn2)c1 [GW680338],75%
2,COc1cc2ncnc(Nc3ccc4nc(-c5ccccc5)[nH]c4c3)c2cc1OC.Cl [GW282450],68%
3,COC(=O)c1c(-c2ccccc2)c2cc(C(=O)O)ccc2c(=O)n1Cc1ccccc1,0%
4,Cc1cccc(-c2nc(Nc3ccncc3)c3ccccc3n2)n1 [GW855857],0%
5,Cc1cccc(-c2nc(-c3ccc(S(C)(=O)=O)cc3)sc2-c2ccnc(NCCc3ccccc3)c2)c1,0%
6,CN(C)CCN(C)C(=O)c1cc(-c2ccncc2)c(-c2ccc(Cl)c(O)c2)o1.Cl.Cl [SB-710397],29%
7,Cc1nnc(-c2ccc3occ(-c4ccc(S(C)=O)cc4)c3c2)[nH]1 (stereo not shown),24%
8,COc1cc2nccc(Nc3ccc(NC(=O)c4ccc(C)cc4)c(O)c3)c2cc1OC.Cl [GW440132],11%
9,Cc1cccc(-c2cc(Nc3ccncc3)c3ccccc3n2)n1 [GSK223675],0%
10,Cn1ccc2ncnc(Oc3ccc(Nc4nc5ccccc5[nH]4)cc3)c21,0%
11,Cc1cc(NCC(c2ccccc2)c2ccccc2)nc(NCc2ccc(C(F)(F)F)cc2)n1 [GW497681],0%
12,Cc1cccc(-c2nc(C)cc(Nc3ccncc3)n2)n1 [GSK257997],0%
13,Cl.c1ccc(-c2n[nH]cc2-c2ccnc(-c3ccc(CN4CCOCC4)cc3)c2)nc1 [GW776245],46%
